Reference: PubChem BioAssay (NCATS)
Where “and” joins values, the source holds several entries; their conditions need not be identical. Equal entries are not always repeated. Results filed as inconclusive are left out. More than one record can exist for a structure, and the calls need not agree. Calls of active or inactive are those of the source. Unless noted, calls follow the shape of the dose curve; as a rule, active = well fitted curve in the direction sought with a large enough effect; inconclusive = small, poorly fitted or top-dose-only effect, or another doubt; inactive = no such curve, though single readings can be large; an effect the other way counts as inactive or inconclusive.

Assays:
WaGa = assay: qHTS assay to identify novel small-molecules to repurpose for Merkel cell carcinoma treatment (AID 1296009); details: MCC and control cell lines, CellTiter-Glo viability, 72 h; series mostly up to 46 µM; also: nearly all actives have a fitted effect of over 60% in size; also: potency is read from the fitted curve at half-maximal effect
Outline: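 After compound transfer in DMSO, plates were kept 72 hr at 37 degree celsius. Luminescent ATP signal from CellTiter-Glo served as viability measure, normalized against DMSO and no-cell controls.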

C33A = assay: Primary qHTS to identify gynecologic anti-cancer compounds using libraries of approved drugs and bioactive compounds (AID 1345084); details: Gynecologic cancer cell panel viability, ATPlite luminescence, 48 h; series mostly up to 57.5 µM; also: % is scaled to controls: 0 for no effect and ±100 for the full control effect; nearly all actives have a fitted effect of over 55% in size
Outline: (§1)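 Cytotoxicity screen measuring ATP content by luciferase luminescence. Each compound is applied at five concentrations for 48 h at 37 C with 5% CO2.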

CAOV3 = assay: as above; details: Gynecologic cancer cell panel viability, ATPlite luminescence, 48 h; series mostly up to 57.5 µM
Outline: as §1

CASKI = assay: as above; details: Gynecologic cancer cell panel viability, ATPlite luminescence, 48 h; series mostly up to 57.5 µM
Outline: as §1

Es-2 = assay: as above; details: Gynecologic cancer cell panel viability, ATPlite luminescence, 48 h; series mostly up to 57.5 µM
Outline: as §1

HeLa = assay: as above; details: Gynecologic cancer cell panel viability, ATPlite luminescence, 48 h; series mostly up to 57.5 µM
Outline: as §1

Hek293T = assay: as above; details: Gynecologic cancer cell panel viability, ATPlite luminescence, 48 h, control line for the selectivity index; series mostly up to 57.5 µM
Outline: as §1

JEG-3 = assay: as above; details: Gynecologic cancer cell panel viability, ATPlite luminescence, 48 h; series mostly up to 57.5 µM
Outline: as §1

OV90 = assay: as above; details: Gynecologic cancer cell panel viability, ATPlite luminescence, 48 h; series mostly up to 57.5 µM
Outline: as §1

PA-1 = assay: as above; details: Gynecologic cancer cell panel viability, ATPlite luminescence, 48 h; series mostly up to 57.5 µM
Outline: as §1

SKOV3 = assay: as above; details: Gynecologic cancer cell panel viability, ATPlite luminescence, 48 h; series mostly up to 57.5 µM
Outline: as §1

Tov-21-G = assay: as above; details: Gynecologic cancer cell panel viability, ATPlite luminescence, 48 h; series mostly up to 57.5 µM
Outline: as §1

Tov112D = assay: as above; details: Gynecologic cancer cell panel viability, ATPlite luminescence, 48 h; series mostly up to 57.5 µM
Outline: as §1

[1] = Drug repurposing screens with cells derived from glioblastoma tumor samples (AID 1345199); details: GBM patient neurospheres viability, ATP luminescence, 48 h; also: nearly all actives have a fitted effect of over 40% in size; also: potency is read from the fitted curve at half-maximal effect; as to activity, negative = cell killing: % is scaled to controls: 0 for no effect and ±100 for the full control effect
Outline: (§2)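 Four patient lines of CD133+ GBM neurospheres were screened at several concentrations; hits were retested in those lines plus three slower-growing GBM lines, using 48-hour treatment and ATP-based viability.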

astro = assay: as above; details: viability, ATP luminescence, 48 h; series mostly up to 45.9 µM
Outline: as §2

[2] = target: Nuclear receptor subfamily 1 group I member 2 (Rattus norvegicus) (UniProt Q9R1A7); assay: qHTS assay for small molecule activators of the rat pregnane X receptor (rPXR) signaling pathway (AID 651751; call rule not given here; also: 0% is about no effect); details: rPXR reporter cells, luciferase (One-Glo), 24 h
[3] = qHTS assay for small molecule activators of the human pregnane X receptor (PXR) signaling pathway (AID 720659; call rule not given here; also: 0% is about no effect)
[4] = at 45.9 µM (top of the series), tumour line B
[5] = at 45.9 µM (top of the series), tumour line D
[6] = at 46 µM (top of the series), tumour line A
[7] = at 46.1 µM (top of the series), tumour line C

Sequence of Nuclear receptor subfamily 1 group I member 2 (Rattus norvegicus) (Q9R1A7 whole entry, looked up): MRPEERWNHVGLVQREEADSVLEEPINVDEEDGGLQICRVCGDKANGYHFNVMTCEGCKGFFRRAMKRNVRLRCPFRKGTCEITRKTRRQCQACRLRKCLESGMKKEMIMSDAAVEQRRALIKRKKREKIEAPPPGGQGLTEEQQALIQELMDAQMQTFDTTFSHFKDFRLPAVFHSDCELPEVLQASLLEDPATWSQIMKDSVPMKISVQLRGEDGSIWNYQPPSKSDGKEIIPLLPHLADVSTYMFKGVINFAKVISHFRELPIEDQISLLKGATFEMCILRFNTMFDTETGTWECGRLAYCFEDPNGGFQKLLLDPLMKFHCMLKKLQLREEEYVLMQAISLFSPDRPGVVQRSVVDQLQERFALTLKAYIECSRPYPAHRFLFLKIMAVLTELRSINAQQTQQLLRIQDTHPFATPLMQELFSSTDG

Clc1cccc(Cl)c1NC1=NCCN1
inactive: Potency (WaGa) | Potency (C33A) | Potency (CAOV3) | Potency (CASKI) | Potency (Es-2) | Potency (HeLa) | Potency (Hek293T) | Potency (JEG-3) | Potency (OV90) | Potency (PA-1) | Potency (SKOV3) | Potency (Tov-21-G) | Potency (Tov112D) | activity, negative = cell killing [1, 4] 5.06% | activity, negative = cell killing [1, 5] -7.27% | activity, negative = cell killing [1, 6] -29.3% | activity, negative = cell killing [1, 7] 0.125% | Potency (astro)

O=C1CCC(N2C(=O)c3ccccc3C2=O)C(=O)N1 (centres undefined)
inactive: Potency (WaGa) | Potency (C33A) | Potency (CAOV3) | Potency (CASKI) | Potency (Es-2) | Potency (HeLa) | Potency (Hek293T) | Potency (JEG-3) | Potency (OV90) | Potency (PA-1) | Potency (SKOV3) | Potency (Tov-21-G) | Potency (Tov112D) | activity, negative = cell killing [1, 4] -4.2% | activity, negative = cell killing [1, 5] -2.61% | activity, negative = cell killing [1, 6] -6.31% | activity, negative = cell killing [1, 7] 3.21% | Potency (astro) | max response [2] 1.73% | outcome [3]

OC(CN1CCC(Cc2ccc(F)cc2)CC1)c1ccc(Cl)cc1 (centres undefined)
inactive: Potency (WaGa) | Potency (C33A) | Potency (CAOV3) | Potency (CASKI) | Potency (Es-2) | Potency (HeLa) | Potency (Hek293T) | Potency (JEG-3) | Potency (OV90) | Potency (PA-1) | Potency (SKOV3) | Potency (Tov-21-G) | Potency (Tov112D) | Potency (astro)

O=C1CCCC2=C1C(c1[nH]ncc1Cl)N=C(Nc1nc3ccccc3o1)N2 (centres undefined)
inactive: Potency (WaGa) | Potency (C33A) | Potency (CAOV3) | Potency (CASKI) | Potency (Es-2) | Potency (HeLa) | Potency (Hek293T) | Potency (JEG-3) | Potency (OV90) | Potency (PA-1) | Potency (SKOV3) | Potency (Tov-21-G) | Potency (Tov112D)

CCCS(=O)(=O)Nc1ccc(F)c(C(=O)c2c[nH]c3ncc(Cl)cc23)c1F
inactive: Potency (WaGa) | Potency (C33A) | Potency (CAOV3) | Potency (CASKI) | Potency (HeLa) | Potency (Hek293T) | Potency (JEG-3) | Potency (OV90) | Potency (Tov112D)

Cc1c(C)c2c(c(C)c1O)CCC(C)(COc1ccc(CC3SC(=O)NC3=O)cc1)O2 (centres undefined)
active: Potency (astro) 10 µM
inactive: Potency (C33A) | Potency (CAOV3) | Potency (CASKI) | Potency (Es-2) | Potency (HeLa) | Potency (Hek293T) | Potency (JEG-3) | Potency (OV90) | Potency (PA-1) | Potency (Tov-21-G) | Potency (Tov112D) | activity, negative = cell killing [1, 4] -4.67% | activity, negative = cell killing [1, 7] -19.7% | max response [2] -12.9%
16.8 µM (active) and inactive: Potency (WaGa)

CC(C)NCC(O)COc1ccc(COCCOC(C)C)cc1 (centres undefined)
inactive: Potency (WaGa) | Potency (C33A) | Potency (CAOV3) | Potency (CASKI) | Potency (Es-2) | Potency (HeLa) | Potency (Hek293T) | Potency (JEG-3) | Potency (OV90) | Potency (PA-1) | Potency (SKOV3) | Potency (Tov-21-G) | Potency (Tov112D) | activity, negative = cell killing [1, 4] -9.69% and -16.2% | activity, negative = cell killing [1, 5] 1.75% and -24.1% | activity, negative = cell killing [1, 7] -2.09% and 0.649% | Potency (astro)
active: Potency ([1]; tumour line A) 11.2 µM

OC(CCN1CCCCC1)(c1ccccc1)C1CC2C=CC1C2 (centres undefined)
inactive: Potency (WaGa) | Potency (C33A) | Potency (CAOV3) | Potency (CASKI) | Potency (Es-2) | Potency (HeLa) | Potency (Hek293T) | Potency (JEG-3) | Potency (OV90) | Potency (PA-1) | Potency (SKOV3) | Potency (Tov-21-G) | Potency (Tov112D) | activity, negative = cell killing [1, 4] -6.31% and -18.3% | activity, negative = cell killing [1, 7] -5.16% | Potency (astro)

CCC(C)n1ncn(-c2ccc(N3CCN(c4ccc(OC[C@H]5CO[C@](Cn6cncn6)(c6ccc(Cl)cc6Cl)O5)cc4)CC3)cc2)c1=O (some centres undefined)
inactive: Potency (WaGa) | Potency (C33A) | Potency (CAOV3) | Potency (CASKI) | Potency (Es-2) | Potency (HeLa) | Potency (Hek293T) | Potency (JEG-3) | Potency (OV90) | Potency (PA-1) | Potency (SKOV3) | Potency (Tov-21-G) | Potency (Tov112D)

Cn1cc(-c2ccc3nnc(C(F)(F)c4ccc5ncccc5c4)n3n2)cn1
inactive: Potency (WaGa) | Potency (C33A) | Potency (CAOV3) | Potency (CASKI) | Potency (Es-2) | Potency (HeLa) | Potency (Hek293T) | Potency (JEG-3) | Potency (OV90) | Potency (PA-1) | Potency (Tov-21-G) | Potency (Tov112D)

CCCC(CCC)C(=O)O
inactive: Potency (WaGa) | Potency (C33A) | Potency (CAOV3) | Potency (CASKI) | Potency (Es-2) | Potency (HeLa) | Potency (Hek293T) | Potency (JEG-3) | Potency (OV90) | Potency (PA-1) | Potency (Tov-21-G) | Potency (Tov112D) | activity, negative = cell killing [1, 4] -7.18% | activity, negative = cell killing [1, 5] -10.3% | activity, negative = cell killing [1, 6] -15.5% | activity, negative = cell killing [1, 7] 0.524% | Potency (astro) | outcome [3]

COc1ccc2nc(S(=O)Cc3ncc(C)c(OC)c3C)[nH]c2c1 (centres undefined)
inactive: Potency (WaGa) | Potency (C33A) | Potency (CAOV3) | Potency (CASKI) | Potency (Es-2) | Potency (HeLa) | Potency (Hek293T) | Potency (JEG-3) | Potency (OV90) | Potency (PA-1) | Potency (SKOV3) | Potency (Tov-21-G) | Potency (Tov112D) | activity, negative = cell killing [1, 4] -19.3% | Potency (astro) | max response [2] 14.6%

Nc1nc2ccc(OC(F)(F)F)cc2s1
inactive: Potency (WaGa) | Potency (C33A) | Potency (CAOV3) | Potency (CASKI) | Potency (Es-2) | Potency (JEG-3) | Potency (OV90) | Potency (SKOV3) | activity, negative = cell killing [1, 7] 16.9% | Potency (astro)

COc1ccc(CC2=NN3C([C@@H](CCc4ccccc4)[C@@H](C)O)=NC(C)C3C(=O)N2)cc1OC (some centres undefined)
inactive: Potency (WaGa)
